Assay results as given in the supplement of paper PMC10849652.
Of roughly 8,800 targets only a part is listed; those with a hit were picked by preference. About 0.5% of all pairs of compound and target were hits. Unmarked numbers belong to inactive results.

Assays:
Experiment in all cases: log2 fold change, soluble protein after heating vs DMSO (PISA); higher = thermal stabilisation; K562 lysate, 10 uM; active = over 0.2 and 3.5 SD of the protein, either way, in both replicates (recomputed)
[1] = compound: C1=CC=C(C=C1)[C@H](COC2=CC3=C(C=C2)NC(=O)N3)NC(=O)C4=CC=CN(C4=O)CC5=CC(=C(C=C5)F)F
Summary of the method: (§1)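 Dounce homogenisation of K562 pellets in PBS pH 7.4 with 1 mM MgCl2 produced a crude extract, used at 1 mg/mL protein. Exposure to 10 μM compound lasted 30 min, and aliquots were then heated for 3 min across 48°C-58°C, pooled and brought to 0.5% NP-40 at 4°C. The supernatant after 21,000xg for 90 min was quantified by TMTpro 16plex LC-MS/MS with channel sums equalised. Duplicate values are given as log-two fold change in thermal stability relative to solvent controls.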

[2] = compound: CC1=C(SC2=C1C(=N[C@H](C3=NN=C(N32)C)CC(=O)N)C4=CC=C(C=C4)Cl)C
Summary of the method: as §1

[3] = compound: CC1=C2C(=CC=C1)N=C(N(C2=O)C3=CC=CC=C3C)CN4C=NC5=C(N=CN=C54)N
Summary of the method: as §1

[4] = compound: Cc1sc2c(c1C)C(c1ccc(Cl)cc1)=N[C@@H](CC(=O)OC(C)(C)C)c1nnc(C)n1-2
Summary of the method: as §1

[5] = compound: c1ccc([C@@H]2C[C@H]2NC2CCNCC2)cc1
Summary of the method: as §1

Sequence of UniProt O96013 (O96013 whole entry, looked up): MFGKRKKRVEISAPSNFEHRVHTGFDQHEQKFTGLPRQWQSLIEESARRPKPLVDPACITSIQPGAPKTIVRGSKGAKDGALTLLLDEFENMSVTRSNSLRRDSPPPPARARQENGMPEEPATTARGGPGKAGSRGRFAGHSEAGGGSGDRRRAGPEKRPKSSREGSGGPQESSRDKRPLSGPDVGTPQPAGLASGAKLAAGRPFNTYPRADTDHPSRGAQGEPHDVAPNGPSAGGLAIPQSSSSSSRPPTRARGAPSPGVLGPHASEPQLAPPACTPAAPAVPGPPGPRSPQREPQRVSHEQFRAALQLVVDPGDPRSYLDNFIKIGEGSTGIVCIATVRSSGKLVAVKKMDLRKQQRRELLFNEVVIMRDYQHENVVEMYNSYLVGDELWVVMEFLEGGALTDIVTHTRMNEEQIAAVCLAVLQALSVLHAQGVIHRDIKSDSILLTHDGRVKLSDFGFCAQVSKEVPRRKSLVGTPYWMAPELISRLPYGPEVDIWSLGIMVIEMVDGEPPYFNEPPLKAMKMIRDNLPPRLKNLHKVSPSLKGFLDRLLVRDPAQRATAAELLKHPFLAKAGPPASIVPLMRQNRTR
Sequence of UniProt O94916 (O94916 whole entry, looked up): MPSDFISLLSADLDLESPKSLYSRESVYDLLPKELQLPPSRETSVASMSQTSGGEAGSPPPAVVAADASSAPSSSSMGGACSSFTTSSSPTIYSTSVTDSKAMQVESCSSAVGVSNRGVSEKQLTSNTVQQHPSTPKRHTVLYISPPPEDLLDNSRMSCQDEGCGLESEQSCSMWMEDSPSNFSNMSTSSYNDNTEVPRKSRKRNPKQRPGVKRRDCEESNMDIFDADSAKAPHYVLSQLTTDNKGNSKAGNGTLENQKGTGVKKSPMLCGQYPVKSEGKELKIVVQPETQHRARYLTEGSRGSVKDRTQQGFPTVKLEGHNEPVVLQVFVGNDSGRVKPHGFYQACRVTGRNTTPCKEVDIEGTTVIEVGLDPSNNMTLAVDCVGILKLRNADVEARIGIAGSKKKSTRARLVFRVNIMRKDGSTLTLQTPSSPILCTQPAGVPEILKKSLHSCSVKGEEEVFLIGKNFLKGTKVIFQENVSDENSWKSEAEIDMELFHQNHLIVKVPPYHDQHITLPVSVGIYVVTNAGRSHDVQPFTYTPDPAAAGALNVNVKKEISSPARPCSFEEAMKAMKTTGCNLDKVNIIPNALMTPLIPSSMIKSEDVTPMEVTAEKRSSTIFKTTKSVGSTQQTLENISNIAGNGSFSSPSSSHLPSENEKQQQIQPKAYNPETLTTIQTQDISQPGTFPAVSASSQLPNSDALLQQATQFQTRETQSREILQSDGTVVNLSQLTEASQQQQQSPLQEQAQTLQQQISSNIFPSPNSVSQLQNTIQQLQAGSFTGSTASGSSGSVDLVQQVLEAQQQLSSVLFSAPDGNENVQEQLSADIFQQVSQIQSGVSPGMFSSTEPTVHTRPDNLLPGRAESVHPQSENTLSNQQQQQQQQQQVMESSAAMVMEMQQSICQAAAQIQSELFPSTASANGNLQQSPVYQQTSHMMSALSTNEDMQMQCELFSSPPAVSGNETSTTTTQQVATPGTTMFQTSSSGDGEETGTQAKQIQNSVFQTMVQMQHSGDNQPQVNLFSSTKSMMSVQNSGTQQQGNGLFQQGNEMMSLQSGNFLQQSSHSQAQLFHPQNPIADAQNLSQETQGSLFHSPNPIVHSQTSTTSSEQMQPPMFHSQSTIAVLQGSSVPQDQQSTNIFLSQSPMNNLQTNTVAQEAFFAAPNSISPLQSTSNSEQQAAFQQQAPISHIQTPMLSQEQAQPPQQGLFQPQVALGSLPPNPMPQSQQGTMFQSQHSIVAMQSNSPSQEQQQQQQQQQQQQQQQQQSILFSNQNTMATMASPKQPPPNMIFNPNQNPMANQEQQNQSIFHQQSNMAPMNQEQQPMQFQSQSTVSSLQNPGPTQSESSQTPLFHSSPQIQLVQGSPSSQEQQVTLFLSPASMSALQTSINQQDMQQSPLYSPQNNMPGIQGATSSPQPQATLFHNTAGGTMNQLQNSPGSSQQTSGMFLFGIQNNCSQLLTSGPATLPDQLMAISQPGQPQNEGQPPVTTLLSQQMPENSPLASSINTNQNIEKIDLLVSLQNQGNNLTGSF
Sequence of UniProt P00156 (P00156 whole entry, looked up): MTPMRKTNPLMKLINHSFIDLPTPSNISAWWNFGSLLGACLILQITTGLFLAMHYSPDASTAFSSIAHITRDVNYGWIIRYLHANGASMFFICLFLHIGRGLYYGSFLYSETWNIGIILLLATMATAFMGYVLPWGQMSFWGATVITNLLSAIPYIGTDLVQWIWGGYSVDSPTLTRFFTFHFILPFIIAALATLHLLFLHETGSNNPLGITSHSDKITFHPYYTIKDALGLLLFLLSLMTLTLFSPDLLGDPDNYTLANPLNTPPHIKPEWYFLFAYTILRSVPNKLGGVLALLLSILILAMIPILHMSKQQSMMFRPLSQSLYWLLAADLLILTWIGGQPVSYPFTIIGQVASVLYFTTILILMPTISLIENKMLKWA
Sequence of UniProt O15294 (O15294 whole entry, looked up): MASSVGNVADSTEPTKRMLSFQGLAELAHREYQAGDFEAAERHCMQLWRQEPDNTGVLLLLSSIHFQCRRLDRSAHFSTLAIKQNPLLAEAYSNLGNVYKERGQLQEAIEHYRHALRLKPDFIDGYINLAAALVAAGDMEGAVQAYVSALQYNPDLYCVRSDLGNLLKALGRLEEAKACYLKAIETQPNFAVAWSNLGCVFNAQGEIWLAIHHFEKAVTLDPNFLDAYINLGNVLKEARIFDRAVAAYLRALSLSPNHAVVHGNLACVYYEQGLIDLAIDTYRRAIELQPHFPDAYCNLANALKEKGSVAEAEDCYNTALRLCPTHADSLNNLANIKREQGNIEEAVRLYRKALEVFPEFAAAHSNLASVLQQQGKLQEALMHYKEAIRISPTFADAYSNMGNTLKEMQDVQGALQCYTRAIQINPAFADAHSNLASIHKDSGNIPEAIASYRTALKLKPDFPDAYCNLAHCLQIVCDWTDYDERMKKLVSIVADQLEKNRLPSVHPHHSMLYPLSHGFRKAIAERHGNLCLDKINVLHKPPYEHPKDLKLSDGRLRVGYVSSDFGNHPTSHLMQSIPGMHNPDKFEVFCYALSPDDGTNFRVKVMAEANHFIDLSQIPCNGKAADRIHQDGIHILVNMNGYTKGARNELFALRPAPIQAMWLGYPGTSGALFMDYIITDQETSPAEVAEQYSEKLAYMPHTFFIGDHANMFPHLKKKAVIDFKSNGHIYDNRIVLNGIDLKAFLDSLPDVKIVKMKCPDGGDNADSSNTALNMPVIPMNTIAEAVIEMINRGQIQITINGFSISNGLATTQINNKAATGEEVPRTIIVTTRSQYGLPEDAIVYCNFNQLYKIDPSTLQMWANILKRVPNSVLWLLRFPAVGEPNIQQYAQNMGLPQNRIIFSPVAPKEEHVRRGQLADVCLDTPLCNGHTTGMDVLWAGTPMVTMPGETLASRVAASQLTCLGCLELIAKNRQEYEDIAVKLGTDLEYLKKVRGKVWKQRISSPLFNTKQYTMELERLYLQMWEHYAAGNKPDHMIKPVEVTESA
Sequence of UniProt Q15653 (Q15653 whole entry, looked up): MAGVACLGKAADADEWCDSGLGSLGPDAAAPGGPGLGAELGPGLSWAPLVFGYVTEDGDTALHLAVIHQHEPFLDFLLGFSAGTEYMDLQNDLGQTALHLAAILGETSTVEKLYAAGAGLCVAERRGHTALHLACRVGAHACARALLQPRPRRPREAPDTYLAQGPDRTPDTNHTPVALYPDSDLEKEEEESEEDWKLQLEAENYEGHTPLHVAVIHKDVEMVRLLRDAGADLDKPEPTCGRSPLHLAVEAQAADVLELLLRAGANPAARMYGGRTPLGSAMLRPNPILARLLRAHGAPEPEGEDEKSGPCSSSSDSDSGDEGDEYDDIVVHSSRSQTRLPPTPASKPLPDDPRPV
Sequence of UniProt Q9BRA0 (Q9BRA0 whole entry, looked up): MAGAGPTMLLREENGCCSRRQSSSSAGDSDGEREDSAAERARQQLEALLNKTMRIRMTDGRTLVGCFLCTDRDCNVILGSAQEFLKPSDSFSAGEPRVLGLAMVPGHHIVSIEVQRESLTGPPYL
Sequence of UniProt O76041 (O76041 whole entry, looked up): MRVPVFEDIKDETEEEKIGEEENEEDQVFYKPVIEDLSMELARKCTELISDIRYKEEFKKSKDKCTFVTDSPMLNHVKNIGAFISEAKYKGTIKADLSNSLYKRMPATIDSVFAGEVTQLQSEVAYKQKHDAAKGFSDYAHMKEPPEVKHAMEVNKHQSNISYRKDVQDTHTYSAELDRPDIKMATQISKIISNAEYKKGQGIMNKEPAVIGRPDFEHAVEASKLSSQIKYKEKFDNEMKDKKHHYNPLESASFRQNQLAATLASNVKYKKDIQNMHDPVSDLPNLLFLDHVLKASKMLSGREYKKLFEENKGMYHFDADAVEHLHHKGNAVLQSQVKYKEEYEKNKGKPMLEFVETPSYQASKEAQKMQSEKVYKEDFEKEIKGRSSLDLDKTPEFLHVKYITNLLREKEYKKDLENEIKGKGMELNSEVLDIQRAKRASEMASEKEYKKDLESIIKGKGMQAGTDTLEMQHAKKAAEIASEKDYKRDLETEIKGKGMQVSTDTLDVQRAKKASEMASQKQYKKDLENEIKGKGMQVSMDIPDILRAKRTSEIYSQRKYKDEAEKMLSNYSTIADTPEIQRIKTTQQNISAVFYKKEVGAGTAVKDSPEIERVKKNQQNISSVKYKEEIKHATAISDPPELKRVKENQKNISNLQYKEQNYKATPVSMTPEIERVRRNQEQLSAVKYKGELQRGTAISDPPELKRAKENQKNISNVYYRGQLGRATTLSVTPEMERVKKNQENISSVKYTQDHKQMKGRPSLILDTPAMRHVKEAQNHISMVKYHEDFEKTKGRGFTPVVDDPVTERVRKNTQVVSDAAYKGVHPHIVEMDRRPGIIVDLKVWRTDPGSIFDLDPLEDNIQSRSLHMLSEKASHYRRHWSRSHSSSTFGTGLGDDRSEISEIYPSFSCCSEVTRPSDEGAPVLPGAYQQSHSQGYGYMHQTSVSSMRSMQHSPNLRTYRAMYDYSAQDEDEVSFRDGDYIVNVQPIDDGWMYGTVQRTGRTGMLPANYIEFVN

Target	log2 fold change [1]	log2 fold change [2]	log2 fold change [3]	log2 fold change [4]	log2 fold change [5]
NUP205 (UniProt Q92621)	-0.042	-0.019	0.045	0.006	-0.001
OGT (UniProt O15294)	0.029	0.012	0.016	0.067	0.039
MT-CYB (UniProt P00156)	0.062	-0.091	-0.052	-0.132	-0.468
MRPL51 (UniProt Q4U2R6)	-0.001	-0.053	0.043	0.066	-0.109
NAA38 isoform 2 (UniProt Q9BRA0)	-0.002	0.02	0.063	-0.005	-0.344 (active)
NEBL isoform 2 (UniProt O76041)	-0.025	-0.102	0.018	-0.07	-0.094
NFAT5 isoform 5 (UniProt O94916)	0.12	-0.028	0.009	-0.02	-0.007
PAK4 (UniProt O96013)	-0.06	-0.03	-0.018	-0.021	-0.14
NFKBIB (UniProt Q15653)	0.068	0	0.014	0.055	-0.185
